GPT2 inh – Primary qHTS assay for inhibitors of Glutamate pyruvate transaminase 2 (GPT2) | Alanine aminotransferase 2 (Homo sapiens), Q8TD30 | Recombinant GPT2, coupled pyruvate oxidase/HRP Amplex Red fluorescence | Potency, µM (series often up to 57.7 µM), for the others: top-dose activity change, negative = inhibition, most hits filed as inhibitors | 100,000 tested, 0.25% active; further: nearly all actives have a fitted effect of over 60% in size
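Fluorescence of coupled pyruvate oxidase/HRP/Amplex Red system (50uM Amplex, 30 min, dark) reports pyruvate formed by GPT2. Enzyme reaction: 10ng/uL GPT2, 2mM L-alanine, 250uM a-KG, 30 min room temperature, pH 7.5; 50uM AOA control.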
HEK cytotox – Cytotoxic Profiling in HEK 293 Cell Line of Diverse Libraries Using Quantitative High-Throughput Screening. Potency, µM (top dose mostly 115 µM), without a hit: at the top dose activity change, negative = cytotoxicity, most hits filed as inhibitors. 94,000 tested, 6.6% active. HEK 293 viability, ATP luminescence (CellTiter-Glo), 48-72 h; further: nearly all actives have a fitted effect of over 60% in size
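Cells seeded first (HEK 293, 250 cells/well), then compound added by pintool. Incubation ran 48 or 72 hr at 37 degree Celsius. CellTiter-Glo was added and luminescence imaged after 10 min at room temperature.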
Luciferase inh – Firefly luciferase inhibition profiling of diverse chemical library using quantitative high-throughput screening | purified P. pyralis luciferase, luminescence, biochemical | Potency, µM (doses to about 115 µM), hits mostly inhibitors | 76,000 tested, 2.5% active; further: nearly all actives have a fitted effect of over 65% in size
Target sequence (P08659 whole entry, looked up): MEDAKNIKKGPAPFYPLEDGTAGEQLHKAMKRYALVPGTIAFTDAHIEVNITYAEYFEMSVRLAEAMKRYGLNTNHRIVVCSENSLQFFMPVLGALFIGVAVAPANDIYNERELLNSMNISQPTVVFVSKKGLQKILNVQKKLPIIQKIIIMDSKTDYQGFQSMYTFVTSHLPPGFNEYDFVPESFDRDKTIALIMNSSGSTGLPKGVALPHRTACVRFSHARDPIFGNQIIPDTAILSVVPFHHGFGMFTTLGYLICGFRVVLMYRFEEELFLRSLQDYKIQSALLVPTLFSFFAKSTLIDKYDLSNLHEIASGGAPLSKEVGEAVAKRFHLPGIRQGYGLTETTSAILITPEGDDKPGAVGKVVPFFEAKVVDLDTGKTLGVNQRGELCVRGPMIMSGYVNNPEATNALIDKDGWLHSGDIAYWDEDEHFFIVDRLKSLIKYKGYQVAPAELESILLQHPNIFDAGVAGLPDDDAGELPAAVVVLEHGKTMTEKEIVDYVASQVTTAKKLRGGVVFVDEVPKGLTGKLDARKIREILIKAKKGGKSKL
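Purified 10nM P. pyralis luciferase with 10uM D-luciferin and 10uM ATP in 50mM Tris acetate pH 7.5, 10mM Mg acetate, 0.01% Tween-20, 0.05% BSA. qHTS titration; luminescence read by CCD imager.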
hNpr1 antagonist – Natriuretic polypeptide receptor (hNpr1) antagonism - Primary qHTS | Atrial natriuretic peptide receptor 1 (Homo sapiens), P16066 | HEK293 hNpr1 GloSensor cGMP, ANP-stimulated luminescence | Potency, µM (doses to about 46.3 µM), for the others: at the top dose activity change, negative = inhibition, hits mostly inhibitors | 76,000 tested, 1.6% active | AID 1347048, 2019; calls by dose curve; further: nearly all actives have a fitted effect of over 60% in size
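HEK293 cells stably expressing human Npr1 and cGMP GloSensor pGS-40F, loaded 2 h with 2% GloSensor reagent, given compound 30 min at room temperature. Luminescence read before and 20 min after 0.1 nM hNppA.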
NIH3T3 tox – Cytotoxic Profiling in NIH 3T3 Cell Line of Diverse Libraries Using Quantitative High-Throughput Screening | NIH 3T3 viability, CellTiter-Glo ATP luminescence, 48-72 h | Potency, µM (titrated, usually from 96.7 µM), without a hit: at the highest dose activity change, negative = cytotoxicity, usual class: inhibitors | 94,000 tested, 4.3% active | AID 1345082, 2018; further: nearly all actives have a fitted effect of over 55% in size
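ATP-dependent luminescence (CellTiter-Glo) served as the viability signal for NIH 3T3 cells treated with compound for 48 or 72 hr at 37 °C.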
* hit, by the source's call; i = inactive; ? = inconclusive; . = no result shown; [ ] = dose if it differs, or a comment. Sampled rows, rich in hits. Any-hit rate of the full collection: about 10%. Unless noted, the call rests on the fitted dose curve; in most records, active means well fitted curve in the direction sought with a large enough effect; inconclusive means small, poorly fitted or top-dose-only effect, or another doubt; inactive means no such curve, though single readings can be large; an effect the other way counts as inactive or inconclusive. On the % scale 0 is the no-effect control and ±100 the full control effect; potency means the concentration at half of the fitted maximal effect.

SMILES	GPT2 inh	HEK cytotox	Luciferase inh	hNpr1 antagonist	NIH3T3 tox
COc1ccc(N2CC3(COCC2=O)CN(c2ccc(C(F)(F)F)cn2)C3)cn1	-10.4%[88.5 µM]	-19.9%[172 µM]	i	0.8%[70.6 µM]	39.8µM*
O=C(NCCNC(=O)c1cccc(-c2ccsc2)c1)NC1CCCC1	4.5%	?	.	.	-24.9%
CC(C)NC(=O)c1cc(-c2cccc(C(F)(F)F)c2)c2cccn2n1	i	35.5µM*	.	.	?
COc1ccccc1-c1cc(NCC2CCOCC2)c2onc(C)c2n1	-0.7%[88.5 µM]	?	i	1.6%[70.6 µM]	-22.4%[138 µM]
COC1CN(c2cccc(F)c2)C12CCN(C(=O)COc1ccccc1)CC2 (configuration not stated)	i	89.1µM*	i	-1.1%	?
COCCn1c(=O)c(C(=O)NC(C)C)nc2cccnc21	-7.2%[88.5 µM]	i	.	.	-10.8%[138 µM]
COc1ccc(CN2CCOc3nc(-c4cccc(N(C)C)c4)ncc3C2=O)cc1	-6.6%[88.5 µM]	?	i	-1.6%[70.6 µM]	?
O=C(C1CCCN(Cc2cccc(-c3ccsc3)c2)C1)N1CCN(c2ncccn2)CC1 (configuration not stated)	.	31.6µM*	.	.	?
C=CCn1cc2c3c(cccc31)[C@H](CC(C)C)N[C@H](C(=O)NCc1ccc(F)cc1)C2	?	?	i	-19.4%[70.6 µM]	?
COc1ccc(C(=O)N2CCC(n3c(C)cnc3C3CCC3)C2)cn1 (configuration not stated)	i	i	.	.	i
Cn1cnc2cc(-c3ccccc3)cc(C(=O)NCc3cccnc3)c21	?	-24.3%[172 µM]	i	-4.9%[70.6 µM]	?
COc1cccc(-c2ccc(CN3CCCC(NC(=O)c4ccccc4F)C3)cc2)c1 (configuration not stated)	i	39.8µM*	.	.	?
CC(=O)N1CCC(COc2ccc3c(cnn3CC[S+](C)(=O)[O-])c2)CC1	-10.7%[88.5 µM]	-24.6%[172 µM]	?	-1.4%[70.6 µM]	?
O=C(Cc1c[nH]c2ncc(-c3ccccc3)cc12)NCCc1ccccc1	?	?	i	?	?
O=C(Cn1c(=O)c2c(n1Cc1ccccc1)CN(Cc1ccccc1)CC2)N1CCC(c2ccccc2)CC1	-14.9%	?	i	-1.4%	?
COc1ccccc1-c1cc(C(=O)NCc2cccc(Cl)c2)nn2cccc12	2.0%	44.7µM*	.	.	?
COc1ccc(C(=O)N2CCC3(CC2)CC(=O)c2ccc(Cl)cc2O3)cc1	?	50.1µM*	i	-9.7%	?
O=C(C1CN(C2CCCCC2)C(=O)N1)N1CCC(Cc2ccccc2)CC1 (configuration not stated)	2.8%	?	.	.	?
O=C(NCc1ccc(F)cc1)c1cc(-c2cccc(C(F)(F)F)c2)c2cccn2n1	-13.2%	25.1µM*	.	.	?
Cc1nc2c(c(-c3ccc(O)cc3)n1)CN(Cc1ccccc1)CCC2	-5.0%	?	i	0.0%	?
Cc1noc(C)c1-c1cc(-c2ccccc2C(F)(F)F)cn2cncc12	-3.5%[88.5 µM]	70.8µM*	i	-23.4%[70.6 µM]	?
O=C(Cc1cnc[nH]1)N1Cc2ccccc2CC2(CCCN(CC3CCNCC3)C2)C1 (configuration not stated)	i	-9.8%	.	.	-0.9%
Cc1csc(NC(=O)c2cnc3c(c2)N([S+](=O)([O-])c2cccnc2)CCC3)n1	-10.2%[88.5 µM]	-12.9%[172 µM]	i	6.0%[70.6 µM]	100µM*

Screening data from PubChem.
